Reference: the supplement of paper PMC12024424
Where a name gives a salt, the structure may show the parent alone.

Columns and labels:
[1] = test system: Staphylococcus aureus Sa2 (MRSA, cystic fibrosis isolate); experiment: growth reduction vs untreated control (OD550); higher = stronger antibacterial activity; conditions: 0.1 mM; 24 h
Description: (§1)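 Single-dose screen of the MedChem Express Drug Repurposing Library (0.1 mM, 1% DMSO) against planktonic MRSA S. aureus Sa2 (CF isolate) in TSB in 96-well plates, 37 °C aerobic, 24 h. Assays were run in triplicate and repeated twice.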

[2] = test system: Staphylococcus aureus Sa2 (MRSA, cystic fibrosis isolate); experiment: growth reduction vs untreated control (viable cell count); higher = stronger antibacterial activity; extreme values may be limits of the assay; conditions: 0.1 mM; 24 h
Description: as §1

| Compound | growth reduction [1] | growth reduction [2] |
| --- | --- | --- |
| Cc1nc2c([nH]1)-c1ccccc1N(C(=O)c1ccc(NC(=O)c3ccccc3-c3ccccc3)cc1)CC2 [Conivaptan (hydrochloride)] | 90.4% | 100% |
| CC(C)(C)c1cc(C(C)(C)C)c(NC(=O)c2c[nH]c3ccccc3c2=O)cc1O [Ivacaftor] | 95.3% | 99% |
| CCCc1nc2c(C)cc(-c3nc4ccccc4n3C)cc2n1Cc1ccc(-c2ccccc2C(=O)O)cc1 [Telmisartan] | 91.8% | 100% |
| CCc1cc(-c2noc(-c3cc(OC)nc(C4CCCC4)c3)n2)cc(C)c1OC[C@@H](O)CO [Cenerimod] | 100% | 100% |
| CC1=C(/C=C/C(C)=C/C=C/C(C)=C/C(=O)Nc2ccc(O)cc2)C(C)(C)CCC1 [Fenretinide] | 100% | 100% |
| COc1c(-c2ccc3cc(NS(C)(=O)=O)ccc3c2)cc(-n2ccc(=O)[nH]c2=O)cc1C(C)(C)C [Dasabuvir] | 91.1% | 93% |
| Cc1ccc(-n2[nH]c(C)c(N=Nc3cccc(-c4cccc(C(=O)O)c4)c3O)c2=O)cc1C [Eltrombopag (Olamine)] | 95.9% | 100% |
| Cc1nc(C(=O)NCC(=O)O)c(O)c2ccc(Oc3ccccc3)cc12 [Roxadustat] | 99.9% | 98% |
| Cc1c(C)c2c(c(C)c1O)CCC(C)(COc1ccc(CC3SC(=O)NC3=O)cc1)O2 (stereo not given) [Troglitazone] | 97.5% | 100% |
| Cc1cc(OCCCS(C)(=O)=O)cc(C)c1-c1cccc(COc2ccc3c(c2)OC[C@H]3CC(=O)O)c1 [Fasiglifam] | 100% | 100% |
